Assay results published in PubChem BioAssay.

Test: small-molecule binders of probe aLefty1, primary screen, biochemical, small-molecule microarray, 635/667 nm fluorescence (AID 1153);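 note: score merges spot fluorescence with signal-to-noise ratio from the scanned slide images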
Details: higher = more signal

Q: For `COc1ccc([Si](C)(C)[C@H]2[C@H](CCO)O[C@@]3(C(=O)N(Cc4cccc(N5C(=O)COc6ccccc65)c4)c4ccccc43)[C@@H]2C)cc1`, which composite z-score is on record?
A: 0.122

Q: For `CC(C)(C)OC(=O)CC[C@@]1(C(=O)NCc2ccccc2)N=C(c2ccc(OCCCO)cc2)O[C@@H]1c1ccccc1N=[N+]=[N-]`, which composite z-score is on record?
A: 0.347

Q: Which composite z-score does the source give for `CN(C)CCCNC(=O)[C@@]1(c2ccc([N+](=O)[O-])cc2)CC(=O)N(CC23CC4CC(CC(C4)C2)C3)[C@@H]1c1ccc(CO)cc1I` here?
A: 0.198

Q: With `C=C[C@@H](OC)[C@H](OC(=O)Nc1ccc(SC)cc1)c1ccc(O)c(F)c1` as the molecule, how does the composite z-score read?
A: 0.44

Q: Which composite z-score does the source give for `CCC(CC)C(O)C1C=CC2C(=O)N(c3ccccc3)C(=O)C2N1Nc1ccc(C(C)C)cc1` (stereo not drawn) here?
A: 0.501

Q: For `COC(=O)[C@@]1(Cc2ccc(F)cc2)[C@H]2c3cc(C(=O)N(C)C)n(CCc4ccc(O)c(OC)c4)c3C[C@H]2CN1C(=O)c1ccccc1`, which composite z-score is on record?
A: 1.63

Q: For `CC(C)[Si](C#CCCCC#N)(O[C@H](c1ccccc1)c1cn([C@H](CO)Cc2ccccc2)nn1)C(C)C`, which composite z-score is on record?
A: -0.187

Q: For `Cc1cc(C)c(C(O)C2C=CC3C(=O)NC(=O)C3N2Nc2ccc(Cl)cc2Cl)c(C)c1` (stereo not drawn), which composite z-score is on record?
A: 0.479

Q: With `CCOc1cc(C(O)C2C=CC3C(=O)N(C)C(=O)C3N2Nc2ccccc2)ccc1O` (stereo not drawn) as the molecule, how does the composite z-score read?
A: 0.0313

Q: For `O=C1O[C@H](c2ccccc2)[C@H](c2ccccc2)N2[C@H]1[C@@H](C(=O)Nc1nc3ccccc3s1)[C@]1(C(=O)Nc3ccc(C#CCCO)cc31)[C@H]2c1ccc(O)cc1`, which composite z-score is on record?
A: 0.026

Q: With `CC(C)OC(=O)C=C1C[C@@H](c2ccc(C(F)(F)F)cc2)O[C@@H](c2ccc(C(F)(F)F)cc2)O1` as the molecule, how does the composite z-score read?
A: -0.0954

Q: Which composite z-score does the source give for `CN(C)C(=O)[C@]1(CCS(=O)(=O)c2ccccc2)N=C(c2ccc(OCCCO)cc2)O[C@@H]1c1ccccc1N=[N+]=[N-]` here?
A: 0.382

Q: With `C=CCOC(=O)[C@H]1[C@@H]2C(=O)O[C@@H](c3ccccc3)[C@@H](c3ccccc3)N2[C@@H](c2ccc(OCCOC(=O)[C@H]3C[C@H]4C(=O)N[C@@H](CCCCNC(C)=O)C(=O)N4[C@H]3c3ccc(O)cc3)cc2)[C@]12C(=O)Nc1ccccc12` as the molecule, how does the composite z-score read?
A: 0.026

Q: With `CC(CO)N1C(=O)[C@@H]2[C@H]3C(=O)OCC=C[C@H]3OC23C=CCN(Cc2ccccc2)C(=O)[C@@H]13` (stereo partly drawn) as the molecule, how does the composite z-score read?
A: -0.191

Q: With `COCCOC(=O)N1C(=O)[C@@]2(c3cc(C#Cc4ccc(OC)cc4)ccc31)[C@H](C(=O)Nc1nc3ccccc3s1)[C@H]1C(=O)O[C@H](c3ccccc3)[C@H](c3ccccc3)N1[C@@H]2c1ccc(O)cc1` as the molecule, how does the composite z-score read?
A: 0.703

Q: For `O=C1OCCC=C[C@H]2OC34C=CCN(Cn5nnc6ccccc65)C(=O)[C@H]3N(CCCCCCO)C(=O)[C@@H]4C12` (stereo partly drawn), which composite z-score is on record?
A: -0.81

Q: With `CN(C)C(=O)[C@@]1(CCS(=O)(=O)c2ccccc2)N=C(c2ccc(OCCCO)cc2)O[C@H]1c1ccccc1` as the molecule, how does the composite z-score read?
A: 0.142

Q: Which composite z-score does the source give for `CCCCN1CC=CC23O[C@@H]4/C=C\CCC(C)OC(=O)C4[C@H]2C(=O)N(C(CO)C(C)C)[C@@H]3C1=O` (stereo partly drawn) here?
A: 0.13

Q: Which composite z-score does the source give for `COC(=O)[C@H](Cc1ccccc1)N1CC(/C=C/C2CC2)=C[C@H]1[C@H](O)Cc1ccccc1` here?
A: -0.012

Q: Which composite z-score does the source give for `CCCCCCc1nc(C2CC2)cc2c1[Si](C(C)C)(C(C)C)OC2` here?
A: -0.0559

Q: Which composite z-score does the source give for `Cc1ccc(S[C@]2(C(=O)NCC(F)(F)F)CC(=O)N(C3CCCCC3)[C@@H]2c2ccc(CO)cc2I)cc1` here?
A: -0.0879

Q: For `CCCC[C@@H]1C[C@H]1[C@@H](NC(=O)Cc1ccccc1)c1ccc(-c2ccccc2)cc1`, which composite z-score is on record?
A: 0.369

Q: For `COC(=O)[C@@]1(Cc2ccc(OC)cc2)[C@H]2c3cc(C(=O)N(C)C)n(Cc4ccc(Cl)c(C(F)(F)F)c4)c3C[C@H]2CN1C(=O)c1ccccc1`, which composite z-score is on record?
A: 0.357

Q: With `C=C(C)C1CCC(C(O)C2C=CC3C(=O)N(C)C(=O)C3N2N2CCCCC2)CC1` (stereo not drawn) as the molecule, how does the composite z-score read?
A: 0.336

Q: With `COCCOC(=O)N1C(=O)[C@@]2(c3cc(C#CCNC(N)=O)ccc31)[C@H](C(=O)N1CCc3cc(OC)c(OC)cc3C1)[C@H]1C(=O)O[C@H](c3ccccc3)[C@H](c3ccccc3)N1[C@@H]2c1ccccc1OCCO` as the molecule, how does the composite z-score read?
A: 0.479

Q: For `O=C1OCCC/C=C\[C@H]2OC34C=CCN(CCN5CCOCC5)C(=O)[C@H]3N(CCCCCCO)C(=O)[C@@H]4C12` (stereo partly drawn), which composite z-score is on record?
A: 0.369

Q: Which composite z-score does the source give for `C#CCN([C@@H](Cc1ccc(O)cc1)C(=O)OC)[C@@H](/C=C/C1CC1)[C@H](O)Cc1ccccc1` here?
A: -0.294

Q: With `O=C1O[C@@H](c2ccccc2)[C@@H](c2ccccc2)N2[C@@H](c3ccccc3OCCO)[C@]3(C(=O)Nc4ccc(C#CCCO)cc43)[C@@H](C(=O)N3CCCCCCC3)[C@H]12` as the molecule, how does the composite z-score read?
A: 3.18
